What all share (test): NCI-60 one-dose screen, 48 h (100 = growth as untreated, 0 = no growth, -100 = all killed)
Conditions in all cases: 10 µM unless noted

For test [1], the system named is T-47D breast.
Test [2] has as its system BT-549 breast.
In test [3] the test system is MDA-MB-435 melanoma.
Test [4] deals with SW-620 colon.
Test [5] deals with MCF7 breast.
The test system of test [6] is HCT-116 colon.
In test [7] the test system is HCC-2998 colon.
Test [8] concerns KM12 colon.

Results on 36 compounds are retold here after PubChem BioAssay (NCI).

The panel holds about 83,000 compounds, 20% with a hit somewhere; the sample as a whole holds those more often.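 Method: cells in 96-well plates; compound added at one concentration; 48 h incubation; percent growth measured; values under 10 scored active.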 Values without a mark were called inactive. Activity calls are given as the source filed them.

As to `Clc1cccc(Cl)c1C1CSc2ccccc2N=C1c1ccccc1` (stereo not drawn), the growth in test [1] is 65.4%; in test [2] it was 42%; in test [3], 15.4%; in test [4], 3.48% (active); in test [5] it was 9.8% (active); in test [6] it was 19.3%. Also, the growth is 95.4% in test [7] and 44.1% in test [8].
Take `COc1cc(OC)c2cc(C(=O)c3ccc(C#N)cc3)c(=O)oc2c1`: the growth is 88.2% in test [1]; 87.3% in test [2]; 94.6% in test [3]; 106% in test [4]; 97.1% in test [5]; 92.1% in test [6]. Also, the growth in test [7] is 107%; in test [8], 97.5%.
As to `CC(C)c1ccc(C(=O)OCCCl)cc1`, the growth was 91.1% in test [1]; 100% in test [2]; 95.9% in test [3]; 106% in test [4]; 92.6% in test [5]; 82.4% in test [6]. For the same compound, the growth in test [7] was 98.9%; in test [8], 115%.
As to `C(=C\c1ccncc1)/c1ccncc1`, the growth in test [1] is 129%; in test [2] it was 91.2%; in test [3], 110%; in test [4], 104%; in test [5] it was 128%; in test [6], 115%. Also, the growth was 99.3% in test [7] and 112% in test [8].
On to `Nc1ccn(C2OC(CO)C(O)C2F)c(=O)n1` (stereo not drawn), for which the growth was 94.1% in test [1]; 93.9% in test [2]; 78.4% in test [3]; 67.7% in test [4]; 46.7% in test [5]; 49.2% in test [6]. Further, the growth in test [7] is 49.7%; in test [8], 89.6%.
As to `CCCC(=O)CC(=O)c1ccccc1`, the growth in test [1] is 96.1%; in test [2], 101%; in test [3], 110%; in test [4] it was 105%; in test [5] it was 97.2%; in test [6], 94.8%. Further, the growth in test [7] was 99.1%; in test [8], 102%.
For the compound `O=C(O)c1c[nH]c2ccccc2c1=O`, the growth is 89.5% in test [1]; 101% in test [2]; 107% in test [3]; 108% in test [4]; 93.9% in test [5]; 95% in test [6]. Also, the growth is 102% in test [7] and 100% in test [8].
In the case of `CCCCOC(=O)c1ccccc1O`, the growth in test [1] is 107%; in test [2], 109%; in test [3], 97.5%; in test [4], 101%; in test [5] it was 98%; in test [6] it was 109%. Moreover, the growth was 122% in test [7] and 106% in test [8].
Consider `CCCCN(C=S)CCCC`, for which the growth was 81% in test [1]; 97.4% in test [2]; 105% in test [3]; 96.4% in test [4]; 87.6% in test [5]; 98.9% in test [6]. For the same compound, the growth in test [7] and in test [8] was 102% throughout.
In the case of `CC(=O)C[n+]1ccc(C)cc1Sc1ccccc1C`, the growth in test [1] was 82.2%; in test [2] it was 90%; in test [3], 101%; in test [4] it was 100%; in test [5], 90.3%; in test [6] it was 92.9%. Moreover, the values for the growth in test [7] and in test [8] were 108% and 94.1%, respectively.
For the compound `COC(=O)C1(CC(C)=O)NC(=S)NC(=O)C1C#N` (stereo not drawn), the growth in test [1] is 108%; in test [2], 108%; in test [3], 114%; in test [4], 102%; in test [5], 97.5%; in test [6], 106%. The growth is 109% in test [7] and 106% in test [8].
`COc1cc(C(=O)O)c(O)c(C(C)(C)C)c1`: the growth in test [1] was 103%; in test [2], 105%; in test [3], 104%; in test [4], 106%; in test [5] it was 97.4%; in test [6], 101%. The results for the growth in test [7] and in test [8] were 96.7% and 104%, respectively.
On to `CCCCCCCCCCCCCCCCOc1ccccc1NC(=O)CC(C)=O`, for which the growth in test [1] is 111%; in test [2] it was 90.9%; in test [3] it was 102%; in test [4] it was 110%; in test [5], 91.9%; in test [6], 97.5%. The results for the growth in test [7] and in test [8] were 104% and 94.5%, respectively.
`CCC1CCC(C)NC1` (stereo not drawn): the growth in test [1] was 106%; in test [2], 101%; in test [3] it was 104%; in test [4] it was 96.9%; in test [5], 95%; in test [6], 98.8%. The growth in test [7] was 106%; in test [8], 97.6%.
In the case of `Cc1ccccc1NC(=O)Oc1ccc(Cl)cc1C(=O)c1ccccc1`, the growth is 104% in test [1]; 92.3% in test [2]; 103% in test [3]; 98.5% in test [4]; 105% in test [5]; 90.2% in test [6]. For the same compound, the growth in test [7] was 107%; in test [8], 90.4%.
For the compound `O=C(O)Cc1ccccn1`, the growth in test [1] was 110%; in test [2], 101%; in test [3] it was 104%; in test [4] it was 105%; in test [5], 100%; in test [6] it was 104%. Further, the growth in test [7] is 111%; in test [8], 104%.
In the case of `CCOC(=O)C(CCC#N)(CCC#N)C(=O)OCC`, the growth in test [1] was 112%; in test [2], 98%; in test [3], 101%; in test [4], 100%; in test [5], 91.4%; in test [6], 97.3%. Besides, the growth was 97.6% in test [7] and 106% in test [8].
On to `Nc1ncnc(Nc2ccc(C(F)(F)F)cc2)n1`, for which the growth in test [1] is 96.8%; in test [2] it was 98.2%; in test [3], 99.9%; in test [4] it was 109%; in test [5] it was 96.6%; in test [6] it was 95.3%. The growth in test [7] is 101%; in test [8], 105%.
For the compound `O=C(CCl)Nc1ccccc1SCc1cc(Cl)cc2c1OCOC2`, the growth in test [1] is 55.9%; in test [2], 71.9%; in test [3], 24.1%; in test [4] it was 87.1%; in test [5], 55.6%; in test [6] it was 78.9%. The growth was 99.1% in test [7] and 96.8% in test [8].
For the compound `O=S(=O)(c1ccc(NC(=S)NCc2cccnc2)cc1)N1CCCCC1`, the growth in test [1] was 32.9%; in test [2], 73.4%; in test [3], 36.2%; in test [4], 32.7%; in test [5], 54.7%; in test [6], 26.2%. The growth was 71.6% in test [7] and 51.7% in test [8].
In the case of `Nc1c(O)c(S(=O)(=O)O)c(O)c2c1C(=O)c1ccccc1C2=O`, the growth in test [1] was 23.5%; in test [2] it was 40%; in test [3], 21.3%; in test [4], 15.6%; in test [5], 13.8%; in test [6] it was 7.87% (active). The growth in test [7] is 31.8%; in test [8] it was 5.95% (active).
With `Nc1ccc2ccccc2c1-c1c(N)ccc2ccccc12`, the growth in test [1] is 32.2%; in test [2], 61.5%; in test [3], -4.5% (active); in test [4] it was 24.3%; in test [5], 19.6%; in test [6], 24.9%. The growth in test [7] was 66.3%; in test [8] it was 25.7%.
Consider `Nc1cc(N)ncn1`, for which the growth in test [1] is 112%; in test [2], 101%; in test [3], 102%; in test [4], 104%; in test [5], 99.7%; in test [6], 99.1%. For the same compound, the results for the growth in test [7] and in test [8] were 99.6% and 101%, respectively.
For the compound `COC(CCCl)c1ccc(Cl)cc1` (stereo not drawn), the growth in test [1] was 98.1%; in test [2] it was 102%; in test [3], 107%; in test [4], 100%; in test [5], 99%; in test [6] it was 103%. The growth is 106% in test [7] and 102% in test [8].
Consider `CCCCn1cnc2c(=O)[nH]cnc21`, for which the growth in test [1] was 97.8%; in test [2], 105%; in test [3], 100%; in test [4] it was 117%; in test [5], 98.2%; in test [6] it was 107%. Also, the growth is 117% in test [7] and 132% in test [8].
In the case of `CCOC(=O)Nc1nccs1`, the growth in test [1] is 94.8%; in test [2], 101%; in test [3], 111%; in test [4] it was 110%; in test [5], 101%; in test [6] it was 104%. The growth in test [7] is 118%; in test [8] it was 107%.
Turning to `CSCC[C@@H]1C(=O)N(C)[C@H](C(C)(C)C)N1C(=O)c1ccccc1`, the growth in test [1] is 104%; in test [2], 107%; in test [3], 106%; in test [4], 102%; in test [5] it was 101%; in test [6], 101%. Besides, the growth in test [7] is 105%; in test [8], 101%.
With `O=C(NCc1ccccc1)/C(=C/c1ccccc1)NC(=O)c1ccccc1`, the growth is 110% in test [1]; 98.6% in test [2]; 113% in test [3]; 102% in test [4]; 96.6% in test [5]; 107% in test [6]. Also, the growth in test [7] was 102%; in test [8], 101%.
Take `NNC(=O)c1ccccc1N`: the growth in test [1] was 103%; in test [2] it was 121%; in test [3] it was 114%; in test [4], 103%; in test [5], 101%; in test [6], 99.3%. Further, the values for the growth in test [7] and in test [8] were 112% and 105%, respectively.
For the compound `O=C(CCCl)OCCOc1ccccc1`, the growth was 96% in test [1]; 116% in test [2]; 110% in test [3]; 107% in test [4]; 92.1% in test [5]; 118% in test [6]. Moreover, the growth in test [7] was 108%; in test [8], 102%.
Take `Cc1ccnc(Nc2nc3ccccc3[nH]2)n1`: the growth in test [1] was 86.5%; in test [2], 112%; in test [3], 107%; in test [4], 99.3%; in test [5], 98.8%; in test [6], 103%. Moreover, the growth was 112% in test [7] and 118% in test [8].
Turning to `CCCCCCCCCCCCCC/C=C\C(CC(=O)O)C(=O)O` (stereo not drawn), the growth was 115% in test [1]; 116% in test [2]; 126% in test [3]; 103% in test [4]; 105% in test [5]; 103% in test [6]. The figures for the growth in test [7] and in test [8] were 102% and 103%, respectively.
Consider `CC(=O)c1cccc(NS(=O)(=O)c2ccc(C)cc2)c1`, for which the growth is 67.7% in test [1]; 74.8% in test [2]; -21.4% (active) in test [3]; 43.3% in test [4]; 39.8% in test [5]; 60.2% in test [6]. Further, the growth in test [7] is 65.4%; in test [8], 34.2%.
As to `CCOC(=O)CSCCC#N`, the growth in test [1] was 83.4%; in test [2], 87.2%; in test [3] it was 106%; in test [4], 100%; in test [5], 93.6%; in test [6], 95.2%. For the same compound, the growth is 104% in test [7] and 105% in test [8].
Take `CCNC(=O)Oc1ccc[nH]c1=O`: the growth was 86.1% in test [1]; 110% in test [2]; 103% in test [3]; 105% in test [4]; 91.5% in test [5]; 108% in test [6]. Also, the figures for the growth in test [7] and in test [8] were 106% and 104%, respectively.
In the case of `Cn1/c(=N\N=C\c2ccccc2OCCO)sc2ccccc21`, the growth in test [1] is 79.3%; in test [2], 102%; in test [3] it was 107%; in test [4] it was 109%; in test [5] it was 76.9%; in test [6], 98.8%. The growth in test [7] is 110%; in test [8], 92.2%.
